VDR inhibitor = blocks the human vitamin D receptor; VDR-SRC2-3 peptide fluorescence polarization, 2 h; Potency, µM, inactives show max response, negative = inhibition, most hits filed as inhibitors; 400,000 compounds, 0.93% hits; AID 504847; P11473
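Compounds are added to VDR with labelled SRC2-3 coactivator peptide and held 2 h at room temperature. Inhibition of the VDR–peptide interaction is then read as a change in fluorescence polarization.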
TDP1 inh = TDP1 (human) enzyme inhibition; 350,000 compounds, 0.28% hits; AID 485290; Q9NUW8; Potency, µM (titrated, usually from 130 µM), without a hit: at the top dose activity change, negative = inhibition, usual class: inhibitors; recombinant TDP1, AlphaScreen DNA substrate cleavage; also: nearly all actives have a fitted effect of over 40% in size
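Signal: AlphaScreen proximity between streptavidin donor and anti-FITC acceptor beads on intact substrate. Reaction: Tdp1 1 nM, substrate 15 nM final, 5 min RT after 15 min compound preincubation.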
GCN5L2 inh = inhibitors of human GCN5L2 histone acetyltransferase; Potency, µM (highest dose often 58.9 µM), for the others: top-dose activity change, negative = inhibition, most hits filed as inhibitors; Q92830; GCN5L2 HAT assay, ThioGlo1 CoA-SH fluorescence; 390,000 compounds, 0.21% hits
Target sequence (Q92830 whole entry, looked up): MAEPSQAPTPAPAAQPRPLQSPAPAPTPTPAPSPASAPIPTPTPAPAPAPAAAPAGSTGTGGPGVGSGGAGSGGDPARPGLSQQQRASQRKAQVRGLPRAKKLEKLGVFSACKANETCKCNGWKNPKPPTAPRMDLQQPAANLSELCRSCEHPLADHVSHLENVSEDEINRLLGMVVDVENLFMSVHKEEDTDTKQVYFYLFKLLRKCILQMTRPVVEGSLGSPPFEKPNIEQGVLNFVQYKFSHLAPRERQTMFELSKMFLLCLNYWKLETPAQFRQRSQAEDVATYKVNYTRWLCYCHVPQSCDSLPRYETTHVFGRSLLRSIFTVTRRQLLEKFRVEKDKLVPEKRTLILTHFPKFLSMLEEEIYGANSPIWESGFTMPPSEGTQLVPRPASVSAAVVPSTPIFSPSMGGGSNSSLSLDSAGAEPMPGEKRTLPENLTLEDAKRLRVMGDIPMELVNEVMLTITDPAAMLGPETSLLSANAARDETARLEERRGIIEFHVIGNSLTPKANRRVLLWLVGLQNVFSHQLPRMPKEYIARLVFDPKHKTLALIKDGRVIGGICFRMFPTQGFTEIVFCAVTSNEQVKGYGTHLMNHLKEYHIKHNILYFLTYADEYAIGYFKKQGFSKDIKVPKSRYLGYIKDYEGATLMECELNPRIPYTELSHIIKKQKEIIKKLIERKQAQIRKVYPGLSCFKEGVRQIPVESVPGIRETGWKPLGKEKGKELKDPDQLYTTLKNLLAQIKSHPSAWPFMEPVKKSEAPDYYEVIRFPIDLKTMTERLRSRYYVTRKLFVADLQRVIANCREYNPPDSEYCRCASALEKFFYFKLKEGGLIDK
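GCN5L2 (20nM final) in 50mM HEPES, 0.1mM EDTA pH 7.5, 0.01% Tween-20 was preincubated 15 min at room temperature with compound, then given ThioGlo1 (50uM), H3(1-25) peptide (75uM) and acetyl-CoA (70uM); CoA-thiol fluorescence (Ex340/Em540) was read at 0 and 20 min.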
DT40 TDP1 CPT = DT40-hTDP1 cell growth loss with CPT. AID 686979. 420,000 compounds, 12% hits. chicken DT40 Tdp1-/-;hTDP1 cells + 20 nM CPT, ATP luminescence, 48 h. Potency, µM (titrated, usually from 46.2 µM), for inactives: top-dose activity change, negative = growth inhibition, usual class: inhibitors; also: nearly all actives have a fitted effect of over 55% in size
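Chicken DT40 Tdp1-/- cells complemented with human TDP1, 400 cells/well, exposed to compounds plus 20 nM camptothecin for at least 48 h at 37 C; viability read as ATP content by CellTiter-Glo luminescence.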
DT40 TDP1 no CPT = qHTS for Inhibitors of human tyrosyl-DNA phosphodiesterase 1 (TDP1): qHTS in cells in absence of CPT | Potency, µM (doses to about 46.2 µM), for the others: at the highest dose activity change, negative = growth inhibition, hits mostly inhibitors | DT40 Tdp1-/- hTDP1 cells, no CPT, ATP luminescence, 48 h | AID 686978, 2013 | 420,000 compounds, 15% hits; also: nearly all actives have a fitted effect of over 55% in size
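Chicken DT40 Tdp1-/- cells stably complemented with human TDP1 were seeded at 400 cells/well with DMSO in place of 20 nM camptothecin. After compound pinning, cells grew at least 48 hr at 37 °C; viability read by CellTiter-Glo luminescence.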
PLK1 PBD block = PLK1 (human) polo-box domain binding inhibition. Potency, µM, for the others: max response, negative = inhibition, most hits filed as inhibitors. P53350. Plk1 PBD binding of FITC phosphopeptide, fluorescence polarization. AID 720504. 360,000 compounds, 2.8% hits; also: series mostly up to about 57 µM; nearly all actives have a fitted effect of over 65% in size
An asterisk follows results filed as active. Shown are actives, neighbours in structure and some others; about 18% of the full set was active somewhere. Calls follow the shape of the dose curve; as a rule, active = well fitted curve in the direction sought with a large enough effect; inconclusive = small, poorly fitted or top-dose-only effect, or another doubt; inactive = no such curve, though single readings can be large; an effect the other way counts as inactive or inconclusive. % is scaled to controls: 0 for no effect and ±100 for the full control effect; potency is read from the fitted curve at half-maximal effect.

CN(C)c1ccc(CNC(=O)c2sc3ncccc3c2-n2cccc2)cc1 was read as VDR inhibitor 2.7%, TDP1 inh 13.6%, GCN5L2 inh -6.7%, DT40 TDP1 CPT 16.4µM* and DT40 TDP1 no CPT 20.6µM*.
Screening Cc1cc(C(=O)CSc2nnc(-c3ccc(F)cc3)o2)c(C)n1CC1CCCO1 (stereo not given) returned VDR inhibitor 7.3%, TDP1 inh 2.9%, GCN5L2 inh -7.7%, DT40 TDP1 CPT inconclusive, DT40 TDP1 no CPT 20.6µM* and PLK1 PBD block -0.1%.
Screening CC(C)OC(=O)/C(C#N)=C/c1cn(C)c2ccccc12 returned VDR inhibitor -2.7%, TDP1 inh 0.0%, GCN5L2 inh -3.1%, DT40 TDP1 CPT 2.8%, DT40 TDP1 no CPT -14.4% and PLK1 PBD block -0.6%.
For CC(=O)Cn1nnc2sc3c(c2c1=O)CCC(C(C)(C)C)C3 (stereo not given) the results were VDR inhibitor -5.1%, TDP1 inh -5.9%, GCN5L2 inh -1.6%, DT40 TDP1 CPT inconclusive, DT40 TDP1 no CPT inconclusive and PLK1 PBD block -13.1%.
Screening Cc1cc(C)c(-c2csc(NC(=O)/C=C/c3cccs3)n2)c(C)c1 returned VDR inhibitor -23.9%, TDP1 inh 2.6%, GCN5L2 inh -8.4%, DT40 TDP1 CPT inconclusive, DT40 TDP1 no CPT 18.4µM* and PLK1 PBD block -20.0%.
For CC(C)NC(=O)c1nc2c(nnn2Cc2cccc(Cl)c2)c(=O)[nH]1 the results were VDR inhibitor -15.4%, GCN5L2 inh -0.2%, DT40 TDP1 CPT 0.9%, DT40 TDP1 no CPT -3.6% and PLK1 PBD block -20.0%.
Screening CN(C)c1ccc(CNC(=O)CCn2cccn2)cc1 returned VDR inhibitor 3.2%, TDP1 inh 3.2%, GCN5L2 inh -3.5%, DT40 TDP1 CPT 6.6% and DT40 TDP1 no CPT 2.6%.
Screening Clc1ccc2[nH]cc(-c3nnnn3-c3ccccc3)c2c1 returned VDR inhibitor -0.7%, TDP1 inh 5.8%, GCN5L2 inh -13.6%, DT40 TDP1 CPT 20.6µM*, DT40 TDP1 no CPT inconclusive and PLK1 PBD block -4.0%.
OC(c1ccc(F)c(F)c1)c1ncc(-c2ccc(Cl)cc2)[nH]1 (stereo not given) was read as DT40 TDP1 CPT inconclusive, DT40 TDP1 no CPT inconclusive and PLK1 PBD block -3.9%.
CCN(CC)CCNC(=O)c1cc(Sc2nnc(C)s2)nc2ccccc12 was read as VDR inhibitor 24.3%, TDP1 inh -3.1%, GCN5L2 inh -6.3%, DT40 TDP1 CPT 7.1%, DT40 TDP1 no CPT -2.4% and PLK1 PBD block -3.1%.
O=C1C(Cl)=C(NCCc2ccccc2)C(=O)c2ccccc21 was read as VDR inhibitor 17.8µM*, DT40 TDP1 CPT 0.82µM*, DT40 TDP1 no CPT 1.46µM* and PLK1 PBD block 2.67µM*.
CCOC(=O)CNC(=O)N1CCc2ccc(NC(=O)c3ccccc3Cl)cc2C1 was read as VDR inhibitor -3.1%, GCN5L2 inh -18.9%, DT40 TDP1 CPT 18.4µM*, DT40 TDP1 no CPT 8.2µM* and PLK1 PBD block -0.5%.
`OC(c1ccc(F)c(F)c1)c1nc(-c2ccncc2)cs1` (stereo not given) gave DT40 TDP1 CPT 8.2µM*, DT40 TDP1 no CPT 8.2µM* and PLK1 PBD block -7.1%.
O=C(CSc1n[nH]c(=O)n1Cc1ccccc1)Nc1ccc(F)c(F)c1F was read as VDR inhibitor -8.7%, TDP1 inh inconclusive, GCN5L2 inh 7.6%, DT40 TDP1 CPT 17.6%, DT40 TDP1 no CPT inconclusive and PLK1 PBD block -12.2%.
`Cc1onc(-c2ccccc2Cl)c1C(=O)OCn1nnc2ccccc2c1=O` gave VDR inhibitor 18.2%, TDP1 inh 3.3%, GCN5L2 inh -9.8%, DT40 TDP1 CPT 18.4µM*, DT40 TDP1 no CPT 15.8µM* and PLK1 PBD block 1.1%.
For Cc1nc2ccc(NC(=O)c3ccc(Cl)c(S(=O)(=O)N(C)c4ccccc4)c3)cc2s1 the results were VDR inhibitor -5.3%, TDP1 inh 8.0%, GCN5L2 inh -16.1%, DT40 TDP1 CPT 13µM*, DT40 TDP1 no CPT 3.26µM* and PLK1 PBD block 59.5%.
For COc1ccc([C@@H]2CC=C(C(=O)O)[C@H](c3ccc(C(C)(C)C)cc3)N2S(=O)(=O)c2ccc(C)cc2)cc1OC the results were VDR inhibitor 14.1%, TDP1 inh 2.6%, GCN5L2 inh -5.6%, DT40 TDP1 CPT inconclusive, DT40 TDP1 no CPT 14.6µM* and PLK1 PBD block 0.1%.
For O=C(Cn1c(=O)n(Cc2ccccc2)c(=O)c2ccccc21)NCc1ccco1 the results were VDR inhibitor 5.2%, TDP1 inh -1.4%, GCN5L2 inh 0.0%, DT40 TDP1 CPT inconclusive, DT40 TDP1 no CPT inconclusive and PLK1 PBD block -4.8%.
`CCCCn1c2ccc(F)cc2c2nnc(NN)nc21` gave VDR inhibitor inconclusive, TDP1 inh 1.6%, GCN5L2 inh -4.2%, DT40 TDP1 CPT 18.4µM*, DT40 TDP1 no CPT inconclusive and PLK1 PBD block -20.3%.
`CC(=O)Nc1ccc(/C=C/c2nc3ccccc3[nH]c2=O)cc1` gave VDR inhibitor 9.2%, TDP1 inh 2.5%, GCN5L2 inh -4.3%, DT40 TDP1 CPT 2.3%, DT40 TDP1 no CPT 2.1% and PLK1 PBD block 12.7%.
`CCOC(=O)O[C@]1(C(=O)OCCl)CC[C@@H]2[C@H]3CCC4=CC(=O)C=C[C@]4(C)[C@@H]3[C@@H](O)C[C@@]21C` gave VDR inhibitor 2.3%, TDP1 inh 4.3% and GCN5L2 inh inconclusive.
`Cc1cccc2cc(CN(Cc3nnnn3C3CCCC3)C3CCCCC3)c(=O)[nH]c12` gave VDR inhibitor -14.1%, DT40 TDP1 CPT 20.6µM*, DT40 TDP1 no CPT inconclusive and PLK1 PBD block -15.0%.
CC(=O)c1ccc(NC(=O)Cn2c(-n3nc(C)cc3C)nc(C)c(C)c2=O)cc1 was read as VDR inhibitor 9.3%, TDP1 inh 2.6%, GCN5L2 inh 1.4%, DT40 TDP1 CPT inconclusive and DT40 TDP1 no CPT inconclusive.
`CCCN1CNc2c(c(=O)[nH]c(=S)n2CCc2c(Cl)cccc2Cl)C1` gave VDR inhibitor -26.0%, TDP1 inh 0.5%, DT40 TDP1 CPT 15.8µM* and DT40 TDP1 no CPT 12.6µM*.

Bioassay records from PubChem.
